# Bioassay records deposited in PubChem BioAssay by National Center for Advancing Translational Sciences (NCATS).
# Most compounds without a hit are left out; they make up all but 9.5% or so of the library.
# Tau ThT inhib: qHTS for Inhibitors of Tau Fibril Formation, Thioflavin T Binding; Microtubule-associated protein tau (Homo sapiens), P10636; recombinant tau K18 P301L, heparin-induced fibrillization, ThT fluorescence; Potency, µM (doses to about 57.4 µM), for inactives: top-dose activity, negative = inhibition, actives largely listed as inhibitors; 2.1% of 270,000 active; AID 1460, 2008; further: nearly all actives have a fitted effect of over 55% in size
#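 Recombinant human tau K18 fragment […] carrying P301L, 15 uM unlabeled plus 0.24 uM Alexa 594-labeled, was fibrillized with 20 uM heparin in 100 mM sodium acetate pH 7 for 6 hr at 37 C; 30 uM ThT fluorescence read after 1 hr.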
# Tau FP inhib: qHTS for Inhibitors of Tau Fibril Formation, Fluorescence Polarization. K18 P301L tau heparin fibrillization, Alexa594 FP, 6 h. Potency, µM (doses to about 57.7 µM), inactives show at the top dose activity, negative = inhibition, actives largely listed as inhibitors. Microtubule-associated protein tau (Homo sapiens), P10636. AID 1468, 2008. 0.39% of 280,000 active; further: nearly all actives have a fitted effect of over 55% in size
#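 FP of Alexa 594-tau after heparin (20 uM) induction. Substrate: human K18 P301L, 15 uM unlabeled, 0.24 uM labeled. Buffer 100 mM sodium acetate pH 7. 6 hr, 37 C.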
# NPSR antagonist: qHTS Assay for Antagonists of the Neuropeptide S Receptor: cAMP Signal Transduction; 1% of 220,000 active; Q6W5P4; CHO-NPSR cells, cAMP TR-FRET, antagonist mode; Potency, µM (doses to about 38.3 µM), inactives show at the top dose activity change, negative = inhibition, actives largely listed as inhibitors; further: nearly all actives have a fitted effect of over 50% in size
# ALDH1A1 block: qHTS Assay for Inhibitors of Aldehyde Dehydrogenase 1 (ALDH1A1); Aldehyde dehydrogenase 1A1 (Homo sapiens), P00352; 7.3% of 220,000 active; Potency, µM (doses to about 75.3 µM), without a hit: at the highest dose activity, negative = inhibition, most hits filed as inhibitors; Purified ALDH1A1, NADH fluorescence, propionaldehyde substrate; AID 1030, 2008; active means well fitted inhibition curve with a large enough effect, not every such curve was filed as active; inconclusive means small, poorly fitted or top-dose-only effect, or another doubt; inactive means no such curve, though single readings can be large or run the other way;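 further: plate controls were no enzyme wells and a reference inhibitor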
# Target sequence (P00352 whole entry, looked up): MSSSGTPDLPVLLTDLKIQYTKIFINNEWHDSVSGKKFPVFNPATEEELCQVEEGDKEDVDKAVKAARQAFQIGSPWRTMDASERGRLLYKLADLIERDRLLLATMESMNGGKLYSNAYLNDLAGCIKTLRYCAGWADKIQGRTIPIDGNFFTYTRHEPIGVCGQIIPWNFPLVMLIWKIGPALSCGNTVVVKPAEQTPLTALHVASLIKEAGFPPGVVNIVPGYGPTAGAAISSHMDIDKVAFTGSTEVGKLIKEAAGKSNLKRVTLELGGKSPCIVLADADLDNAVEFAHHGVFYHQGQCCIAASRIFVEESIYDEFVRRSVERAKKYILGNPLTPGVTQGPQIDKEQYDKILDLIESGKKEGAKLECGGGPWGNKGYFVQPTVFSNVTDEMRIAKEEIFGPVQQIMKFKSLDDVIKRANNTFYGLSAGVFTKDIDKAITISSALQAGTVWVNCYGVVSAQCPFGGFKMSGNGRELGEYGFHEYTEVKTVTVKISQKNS
# Tau fluor counter: Counterscreen qHTS for Inhibitors of Tau Fibril Formation, Fluorescence Polarization; tau K18 P301L Alexa594 fluorescence, heparin fibrillization; AID 1463, 2008; 0.93% of 280,000 active; Potency, µM (top dose mostly 57.7 µM), for inactives: at the top dose activity change, negative = decrease; further: nearly all actives have a fitted effect of over 55% in size
#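 Human tau K18 P301L (15 uM unlabeled, 0.24 uM Alexa 594-labeled) in 100 mM sodium acetate pH 7 with 20 uM heparin, 6 hr at 37 C. ThT 30 uM added, 1 hr ambient; Alexa 594 FP and total fluorescence read at 555/632 nm.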
# HPGD inh: qHTS Assay for Inhibitors of HPGD (15-Hydroxyprostaglandin Dehydrogenase) | Potency, µM, for the others: at the highest dose activity change, negative = inhibition, most hits filed as inhibitors | 15-hydroxyprostaglandin dehydrogenase [NAD(+)] (Homo sapiens), P15428 | 4.3% of 150,000 active | AID 894, 2007 | purified HPGD, NADH fluorescence kinetic, PGE2 substrate; active means well fitted inhibition curve with a large enough effect, not every such curve was filed as active; inconclusive means small, poorly fitted or top-dose-only effect, or another doubt; inactive means no such curve, though single readings can be large or run the other way
#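 NADH formation kinetics: reaction with 30 uM PGE2 and 1 mM NAD+ (final), 20 nM enzyme, Tris-HCl pH 8 with Tween 20, after 15 min compound preincubation at room temperature. Fluorescence change, last versus first of five reads.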
# * marks the source's active call; other numbers are inactive results; ? = inconclusive; . = no result given; [ ] = remark or other dose. Unless noted, the call rests on the fitted dose curve; in most records, active means well fitted curve in the direction sought with a large enough effect; inconclusive means small, poorly fitted or top-dose-only effect, or another doubt; inactive means no such curve, though single readings can be large; an effect the other way counts as inactive or inconclusive. Unless noted, on the % scale 0 is the no-effect control and ±100 the full control effect; potency means the concentration at half of the fitted maximal effect.
SMILES,Tau ThT inhib,Tau FP inhib,NPSR antagonist,ALDH1A1 block,Tau fluor counter,HPGD inh
O=C(O)[C@H](Cc1cc(I)c(O)c(I)c1)C1CCCCC1,.,.,.,-13.1%[13.5 µM],.,-10.9%
O=C(Cc1ccccc1)Nc1ccc2c(c1)C(=O)N(CC1CCCO1)C2=O (stereo unspecified),-0.6%,-2.4%,-1.2%,?,-5.5%,.
O=C(NCC1CCCO1)c1ccc(COc2ccc(Br)cc2)cc1 (stereo unspecified),7.1%,1.9%,-7.0%,?,2.8%,7.08µM*
COc1cccc(NC(=O)Nc2ccc(Cc3ccncc3)cc2)c1,-1.9%,?,-4.8%,3.4%,15.8µM*[quencher],-12.9%
CCCCCCOC(=O)C(C#N)c1nc2ccccc2nc1N1CCCCC1 (stereo unspecified),-0.8%,6.1%,10µM*,-1.7%,16.9%,-21.3%
CCCCN(C)S(=O)(=O)c1ccc(NC2=NS(=O)(=O)c3ccccc32)cc1,1.6%,?,.,.,-18.7%,.
CCSc1sccc1C1C(C#N)=C(N)N(c2cccnc2)C2=C1C(=O)CC(C)(C)C2 (stereo unspecified),-10.3%,6.0%,7.9%[46.1 µM],-6.0%,-4.1%,-10.0%
COc1ccc(C(=O)NCC2CCCO2)cc1 (stereo unspecified),-8.5%,9.2%,8.4%,6.4%,-1.7%,12.6µM*
CCN(CC)C[C@@H](O)CN1CCCCc2nc(C)c(C)cc21,-4.4%[11.5 µM],-6.9%[11.6 µM],.,7.5%[13.5 µM],-3.1%[11.6 µM],.
Cc1ccc(-n2c(N)c(-c3nc4ccccc4n3C)sc2=S)cc1,?,?,-19.0%[46.1 µM],3.55µM*,-27.8%,6.31µM*
CC(C)c1ccc(-n2c(-c3ccccc3)c[n+]3c2CCc2ccccc2-3)cc1,-6.6%,8.0%,10µM*,?,-2.0%,.
CCOC(=O)c1ccc2c(c1)n(CC)c(C)[n+]2CC,5.1%,-5.4%,12.4%,0.0%,15.2%,.
Cc1nc(CS(=O)(=O)c2ccccc2)cc(Sc2ccc(Cl)cc2Cl)n1,-13.6%,-2.8%,-18.1%[46.1 µM],?,-20.0%,-2.5%
NC(=O)c1ccc(NC(=O)COC(=O)/C=C/c2cccs2)cc1,-5.4%,-11.9%,8.9%,2.1%,0.3%,.
Cn1nc(-c2ccccc2F)c2cc(C(=O)Nc3ccc4c(c3)OCCO4)sc21,?,?,?,?,7.94µM*[quencher],?
CC1Cn2c(CCc3ccccc3)nnc2S1 (stereo unspecified),11.5%,2.7%,3.8%[46.1 µM],?,8.2%,28.2µM*
Cc1ccc(NC(=O)CN2CCCCCC2)cc1[N+](=O)[O-],1.8%,-3.0%,0.4%,7.9%,-7.3%,.
Cc1cc(O)ccc1NC(=O)CCN1C(=O)c2ccc([N+](=O)[O-])cc2C1=O,3.3%,-1.8%,24.2%,11.2µM*,-4.1%,-14.3%
Cc1cccc2cc(CN(Cc3ccco3)C(c3nnnn3CCc3ccccc3)C(C)C)c(=O)[nH]c12 (stereo unspecified),-13.0%,2.0%,12.6µM*,31.6µM*,-6.2%,?
COc1ccc(Nc2nc(N)nc(CSC(=S)N3CCCCC3C)n2)cc1 (stereo unspecified),?,9.7%,-34.2%,.,10µM*[quencher],.
COC(=O)c1[nH]c2cccc(Cl)c2c1NC(=O)CN(C)C1CCCCC1,-6.4%,2.2%,-32.9%[46.1 µM],?,-9.9%,-14.7%
CCOc1cc(/C=N/NC(=O)c2cc(C)[nH]n2)ccc1OC(=O)c1ccc([N+](=O)[O-])cc1,?,-2.9%,-7.3%[46.1 µM],?,?,-14.2%
CCN(C(=O)c1nn(-c2ccc(OC)c(Cl)c2)c(=O)c2c1c1ccccc1n2C)c1cc(OC)ccc1OC,-4.0%,?,.,.,-22.5%,.
COc1ccc(C(=O)COC(=O)c2cc(S(=O)(=O)NCc3ccccc3)ccc2O)cc1,-12.2%,-3.7%,-23.0%,?,-25.2%,.
